Laboratory results taken from PubChem BioAssay AID1625 (Sanford-Burnham Center for Chemical Genomics, 2009).
In all, about 190,000 compounds went through this assay and about 570 (0.3%) were called active.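 The calls were made as follows: active = z-score above 3 at 5 µM with at least 500 cells counted in the well; inconclusive = wells under 500 cells, flagged as cytotoxic or low count; inactive = the rest.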 Many of the other results were omitted from the sample, so actives are more common in it than they were.

assay: up-regulation of insulin promoter-GFP reporter – imaging, high-content screening, mouse beta cells (AID 1625); settings: MIN6 insulin promoter-GFP reporter, at 5 µM; cell count: measured here: cytotoxicity, nuclei count; z-score: stronger effect = higher value;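 as to cell count: total cells summed across four imaged fields per well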

| SMILES | cell count | z-score |
| --- | --- | --- |
| COc1ccc(C2C(C(=O)N3CCN(c4ccc(OC)cc4)CC3)c3ccccc3C(=O)N2C)cc1 (centres undefined) | 1330 cells | -1.17 (inactive) |
| O=C(Cc1ccccc1)N1N=C(c2ccncc2)CC1(O)C(F)(F)F (centres undefined) | 1110 cells | -0.48 (inactive) |
| O=C(Cn1c(N2CCN(C/C=C/c3ccccc3)CC2)nc2ccccc21)c1ccccc1 | 1150 cells | -0.35 (inactive) |
| Cc1cc2c(c(=O)n1Cc1ccco1)C(c1ccccc1)C(C#N)=C(N)O2 (centres undefined) | 961 cells | -0.43 (inactive) |
| CC(C)CN(CC(C)C)CC(O)CN(c1ccccc1)S(=O)(=O)c1ccccc1[N+](=O)[O-] (centres undefined) | 1100 cells | -1.15 (inactive) |
| COc1cc2c(C(=O)N3CCN(C)CC3)c(CSc3ccccc3)n(C)c2cc1Br | 1290 cells | -0.8 (inactive) |
| Cc1nn(CC2CC2)c(=O)n1N(C)c1ncc(C(F)(F)F)cc1Cl | 1660 cells | -0.16 (inactive) |
| CSc1ccc(CN2C(=O)NC3(CCCCCC3)C2=O)cc1 | 1210 cells | -0.36 (inactive) |
| CC(C)c1nc(SCC(=O)NC(=O)NC(C)(C)C)n[nH]1 | 976 cells | -0.03 (inactive) |
| O=S(=O)(c1ccc(Cl)cc1)N1CCCN(c2ccc(C(F)(F)F)cn2)CC1 | 1100 cells | -0.98 (inactive) |
| NS(=O)(=O)c1cccc(NC(=O)CSc2nc3ccccc3n2-c2ccccc2)c1 | 1570 cells | -0.28 (inactive) |
| CS(=O)(=O)c1ccc2nnn(OCC(=O)Nc3cccc(C#N)c3)c2c1 | 1340 cells | -0.14 (inactive) |
| COc1ccc(OC)c(-c2csc(NC(=O)C3=NNC(=O)CC3)n2)c1 | 1110 cells | 1.47 (inactive) |
| CC(=O)Nc1ccc(CC#N)cc1 | 1210 cells | -0.63 (inactive) |
| CCOc1ccc(NS(=O)(=O)c2cc(C)c(C)cc2C)cc1 | 1460 cells | 0.61 (inactive) |
| O=C(CN1CCN(Cc2ccccc2)CC1)NC(c1ccccc1)c1ccccc1 | 847 cells | 0.25 (inactive) |
| CCCCCOC(=O)C1=C(C)Nc2nnnn2C1c1ccc(OC)c(OC)c1OC (centres undefined) | 1410 cells | 3.26 (active) |
| O=c1c([N+](=O)[O-])cccn1Cc1ccc(F)cc1Cl | 1280 cells | 3.36 (active) |
| O=C(Nc1nnc(Cc2ccccc2)s1)c1cnccn1 | 1430 cells | 0.26 (inactive) |
| O=C(O)C#Cc1cccc2ccccc12 | 952 cells | -0.45 (inactive) |
| Cc1ccccc1Cn1c2ccccc2c2cnn(CC(=O)NCc3ccco3)c(=O)c21 | 1130 cells | -0.15 (inactive) |
| CC12CN(NC(=O)c3ccc(Cl)cc3)C3(C#N)CC1CCC23C (centres undefined) | 1610 cells | -0.1 (inactive) |

| SMILES | cell count | z-score |
| --- | --- | --- |
| [O-][N+]12CCCCC1CCCC2CO (centres undefined) | 977 cells | 0.05 (inactive) |
| Cc1nc2ccccc2nc1N/N=C/c1ccc(O)cc1O | 1210 cells | -3.3 (inactive) |
| Cc1ccc(NC(=S)N2CCCC(c3ccccc3)=N2)cc1 | 1540 cells | -0.41 (inactive) |
| CCCCNC(=O)c1onc(CSc2cccc(OC)c2)c1C(=O)O | 1420 cells | -0.14 (inactive) |
| CSc1nc(-c2ccco2)nn1C(=O)c1ccccc1Cl | 983 cells | -0.05 (inactive) |
| CN(c1ccccc1)c1ccc(/C=c2\s/c(=C(/C#N)C(=O)C(C)(C)C)n(Cc3ccco3)c2=O)cc1 | 1460 cells | 12.8 (active) |
| Cc1ccc(-c2nnn(CC(=O)N(CCO)C(C(=O)NC(C)(C)C)c3ccncc3)n2)cc1 (centres undefined) | 1330 cells | -0.54 (inactive) |
| CN(CC(=O)Nc1ccc(F)cc1)CC(=O)Nc1ccc(Cl)c(S(=O)(=O)N2CCOCC2)c1 | 1070 cells | -0.46 (inactive) |
| CC1Cc2ccccc2N1S(=O)(=O)c1ccc(Cl)nc1 (centres undefined) | 1130 cells | 0.1 (inactive) |
| N/C(=N/O)c1cccn1Cc1ccccc1[N+](=O)[O-] | 1470 cells | 0.02 (inactive) |
| COCc1cc(=O)[nH]c(SC)n1 | 1140 cells | -0.01 (inactive) |
| Cc1cc(C)c2[nH]c(=O)c(CN(Cc3ccccc3)C(=S)NCCCN(C)C)cc2c1 | 1260 cells | -0.25 (inactive) |
| OC(c1ccccc1)C(CN1CCOCC1)c1ccccc1 (centres undefined) | 1160 cells | -0.19 (inactive) |
| O=C(Nc1ccc(Cl)cc1)/C(=C1\CCCN1)[N+](=O)[O-] | 1400 cells | 0.56 (inactive) |
| Cc1oc(C(N)=O)cc1COc1ccc(C(N)=O)cc1 | 1120 cells | -0.28 (inactive) |
| CCCCSc1nnc2c(n1)OC=Nc1ccccc1-2 | 1140 cells | -0.42 (inactive) |
| O=C(CN1C(=O)CC(c2ccccc2)S(=O)(=O)c2ccccc21)NC1CCCC1 (centres undefined) | 1220 cells | -1.1 (inactive) |
| CCN(CC)c1ccc(C(=O)N/N=C/c2ccc(N3CCOCC3)cc2)cc1 | 1830 cells | 3.38 (active) |
| COc1ccc(C2C(C(=O)Nc3ccccc3OC)=C(C)Nc3nnnn32)c(OC)c1 (centres undefined) | 1590 cells | 0.06 (inactive) |
| COc1ccc(OC)c(CNC(=O)c2cc(=O)[nH]c3ccc(S(=O)(=O)N4CCCC4)cc23)c1 | 1540 cells | -0.29 (inactive) |
| O=C(Nc1ccccc1)O/N=C1/CCCc2occc21 | 985 cells | -0.24 (inactive) |
| CC(C)CNC(=O)C(=O)NCc1ccccc1 | 1620 cells | -0.28 (inactive) |

| SMILES | cell count | z-score |
| --- | --- | --- |
| CC1=NNC(=O)C1CC(=O)N/N=C/c1ccncc1 (centres undefined) | 1010 cells | 1.19 (inactive) |
| COCc1cc(=O)oc2cc(NS(=O)(=O)c3ccc(C)cc3)ccc12 | 1024 cells | 0.12 (inactive) |
| CCCN(CCC)CC(O)COc1ccccc1C(=O)Nc1ccccc1 (centres undefined) | 1020 cells | -0.54 (inactive) |
| CN(C)S(=O)(=O)c1cccc(-c2nn(-c3ccccc3)cc2/C=C2\SC(=S)N(CC(=O)O)C2=O)c1 | 1060 cells | -0.06 (inactive) |
| Cc1cccc(N(C)C(=O)c2cc3c(=O)[nH]c4ccc(C)cc4c3s2)c1 | 642 cells | -0.64 (inactive) |
| Nc1nc(O)c(CC(=O)O)s1 | 1490 cells | -0.64 (inactive) |
| COC(=O)c1sccc1NC(=O)COc1ccc(Cl)cc1 | 2220 cells | -0.38 (inactive) |
| CCn1c(Cc2cccs2)nnc1SCC(=O)c1ccc(C)cc1 | 827 cells | -1.87 (inactive) |
| CC(=O)Nc1ccc(NC(=O)COc2ccc(S(=O)(=O)NC(C)c3ccccc3)cc2)cc1 (centres undefined) | 1520 cells | -0.4 (inactive) |
| CC(C)OP(=O)(OC(C)C)C(Nc1ccccc1)c1cccc([N+](=O)[O-])c1 (centres undefined) | 992 cells | -0.35 (inactive) |
| CC(=O)Nc1nc(C)c(-c2csc(Nc3ccc(S(N)(=O)=O)cc3)n2)s1 | 1500 cells | -2.49 (inactive) |
| O=S(=O)([N-]c1nc2ccccc2nc1-[n+]1ccc(Cc2ccccc2)cc1)c1ccc(Br)s1 | 1020 cells | -0.15 (inactive) |
| Cc1ccccc1NC(=S)NNC(=O)c1cccc(Br)c1 | 1120 cells | 0.03 (inactive) |
| CC(=O)c1ccc(-c2ccc(Cn3c(C)nc4cc(N)c(C)nc43)cc2)cc1 | 1520 cells | 0.28 (inactive) |
| CN(C)/C=C1/Nc2ccccc2C1=O | 636 cells | 4.71 (active) |
| CCCn1nc2cc(C(=O)NCc3ccccc3)ccc2c1OCC | 1430 cells | 4.73 (active) |
| CCOC(=O)c1ccc(S(=O)(=O)N(CCO)Cc2cc3cc(OC)c(OC)cc3[nH]c2=O)cc1 | 1080 cells | -0.14 (inactive) |
| CCn1c2ccccc2c2cc(NC(=O)Nc3ccc([N+](=O)[O-])cc3C)ccc21 | 1070 cells | -0.69 (inactive) |
| O=C(CSc1ccc(-c2ccccc2)nn1)NCC1CCCO1 (centres undefined) | 1230 cells | 3.02 (active) |
| Cn1c(SCC(=O)c2ccc(F)cc2)nnc1-c1ccccn1 | 1430 cells | -0.19 (inactive) |
| O=c1c2cc(-c3ccccc3)sc2nc2n1N=C(c1cccs1)CS2 | 940 cells | 0.28 (inactive) |
| Cc1cc(C)nc(N2CCC(C(=O)Nc3ccc4c(c3)OCCO4)CC2)n1 | 1130 cells | 3.37 (active) |

| SMILES | cell count | z-score |
| --- | --- | --- |
| COc1ccc(C(=O)C2CCCN(C(=O)c3cc4nc(C)cc(C)n4n3)C2)cc1F (centres undefined) | 1470 cells | -0.02 (inactive) |
| O=c1c(-c2ccc(Cl)cc2)[n+]([O-])c2ccccc2n1OCc1nc2ccccc2[nH]1 | 1200 cells | -1.15 (inactive) |
| Cn1nc(C(C)(C)C)c([N+](=O)[O-])c1C(N)=O | 1080 cells | -0.1 (inactive) |
| CCCS(=O)(=O)C(=C1Nc2ccccc2N1)S(=O)(=O)CCC | 1240 cells | 0.09 (inactive) |
| CCC(C)N(C)C1CCN(C(=S)Nc2ccc(OC)cc2)CC1 (centres undefined) | 1120 cells | 0.62 (inactive) |
| CCOc1ccc(OCC)c(-c2c(=O)n(OCc3ccc(Cl)cc3)c3ccccc3[n+]2[O-])c1 | 1410 cells | 3.34 (active) |
| Cc1cc2nc(C(F)(F)F)cc(-c3cccs3)n2n1 | 1200 cells | -0.13 (inactive) |
| O=C(CCCN1C(=O)/C(=C\c2ccccc2)SC1=S)Nc1ccccc1O | 1110 cells | -1.05 (inactive) |
| Cc1occc1C(=O)N1CCCc2ccccc21 | 1220 cells | 0.1 (inactive) |
| COc1c(C=O)c(CCN(C)C(=O)c2ccc(F)cc2)cc2c1OCO2 | 1010 cells | 0.62 (inactive) |
| O=C(CC1Nc2ccccc2NC1=O)Nc1ccccc1NC(=O)CC1Nc2ccccc2NC1=O (centres undefined) | 1140 cells | 0.1 (inactive) |
| CN(CCCNC(=O)CN1C(=O)CC(C)(C)S(=O)(=O)c2ccccc21)C1CCCCC1 | 1010 cells | 3.03 (active) |
| Cc1cccc2cc3c(N)c(C(=O)N4CCCc5ccccc54)sc3nc12 | 725 cells | 6.25 (active) |
| Cc1c(C(=O)N2CCCc3ccccc32)sc2nc(-c3ccccc3)cn12 | 661 cells | 1.22 (inactive) |
| CCOC(=O)C1=C(N)N2C(=O)C(C)SC2=C(C(=O)OCC)C1c1cc(OC)c(OC)c(OC)c1 (centres undefined) | 1120 cells | -0.67 (inactive) |
| O=C(COC(=O)C12CC3CC(CC(O)(C3)C1)C2)NC12CC3CC(CC(C3)C1)C2 | 1360 cells | -1.25 (inactive) |
| Cc1oc(-c2ccccc2F)nc1CS(=O)(=O)CC(=O)NCCCN(C)C1CCCCC1 | 1560 cells | 0.14 (inactive) |
| CN1CCN(CCNC(=O)Nc2ccc([N+](=O)[O-])cc2)CC1 | 1230 cells | 0.23 (inactive) |
| Cc1cc(/C=N/Nc2ccc([N+](=O)[O-])cn2)c(C)n1-c1cccc(C(=O)O)c1 | 1080 cells | -0.44 (inactive) |
| Cc1ccc(CNC(=O)CC2Sc3ccccc3NC2=O)cc1 (centres undefined) | 1420 cells | -0.57 (inactive) |
| Oc1ccc(/C=N/Nc2nc(-c3ccccc3F)nc3ccccc23)c(O)c1 | 1070 cells | 3.69 (active) |
